Measurements as given in PubChem BioAssay (Tox21).
Activity calls are given as the source filed them. Where a call stands in place of a potency, no number is given. Calls come from the whole dose curve.

Test: qHTS assay to identify small molecule agonists of the sonic hedgehog signaling (Shh) pathway (AID 1259368);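 note: NIH/3T3-derived 3T3Gli1-Luc cells carrying a stable Gli1-driven firefly luciferase reporter; nearly all actives have a fitted effect of over 15% in size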
Conditions: NIH/3T3 Gli1-Luc reporter, luciferase, 24 h; series mostly up to 92.4 µM
Description: National Center for Advancing Translational Sciences [NCATS]
NIH Chemical Genomics Center [NCGC]
U.S. Environmental Protection Agency [EPA]
National Institutes of Environmental Health Sciences [NIEHS]
National Toxicology Program [NTP]
The sonic hedgehog (Shh) pathway is essential for normal embryonic development. Dysregulation of the Shh pathway can cause severe developmental defects in organs. Therefore chemicals that interfere with the pathway are potential developmental toxicants. A cell line designated 3T3Gli1-Luc (DMB/OARSA/CFSAN/FDA, Laurel, MD), a NIH/3T3 derived clone containing stably integrated Gli1-Luc reporter is used to detect chemical interference of the Shh pathway, by changes in the expression of the firefly Luc gene under the control of the Gli1 transcriptional response element. This cell line was used to screen Tox21 libraries for identifying and prioritizing the potential developmental toxicants that interfere Shh pathway.
3T3 Gli1-Luc cells were dispensed at 2,000 per well in 5uL of culture medium into white solid bottom 1536-well plates (Greiner Bio-One, Monroe, NC) using a Multidrop Combi (Thermo Scientific, Waltham, MA) dispenser. The assay plates were incubated at 37 C and 5% CO2 for 4hr, and then 23nL of compounds dissolved in DMSO and positive control were transferred using a Pintool station (Wako, San Diego, CA). The assay plates were incubated at 37C and 5% CO2 for 24hr. For luciferase read, 4uL of Amplite Luciferase reporter gene assay reagent (AAT Bioquest, Inc. Sunnyvale, CA) was added to each well of the assay plates using Flying Reagent Dispenser (FRD, Aurora Discovery, San Diego, CA) and incubated at room temperature for 30min. The luminescence signal was measured using a ViewLux plate reader (Perkin Elmer, Shelton, CT).
With O=Cc1c2ccccc2c(Cl)c2ccccc12 the Potency was “inactive”. For C/C=C/C=C/C=O, the Potency was “inactive”. For c1ccc(C[n+]2cccc3ccccc32)cc1, the Potency was “inactive”. In the case of CC(O)c1ccccc1 (stereo not given), the Potency is reported as “inactive”. With CC(CC1c2ccccc2CCc2ccccc21)CN(C)C (stereo not given) the Potency was “inactive”. With CCN(CC)CCNC(=O)COc1ccc(OC)cc1 the Potency was “inactive”. With C[C@H]1C[C@H](O)c2ccsc2S1(=O)=O the Potency was “inactive”. For OC(CCN1CCCC1)(c1ccccc1)C1CCCCC1 (stereo not given), the Potency was “inactive”. In the case of CCOc1ccccc1O[C@H](c1ccccc1)[C@H]1CNCCO1, the Potency is reported as “inactive”. With CC(=O)Oc1ccc([N+](=O)[O-])cc1CCl the Potency was “inactive”. With Cc1cc(O)ccc1O the Potency was “inactive”. For CCOC(=O)OC(C)OC(=O)[C@@H]1N2C(=O)[C@@H](NC(=O)[C@H](N)c3ccccc3)[C@H]2SC1(C)C (stereo not given in full), the Potency was “inactive”. With CN1C(=O)N(c2ccccc2Br)Cc2cnc(Nc3ccc4c(c3)OCC(CO)O4)nc21 (stereo not given) the Potency was “inactive”. For C=C(C)CCCC(C)CCO (stereo not given), the Potency was “inactive”. For CCC(C)COC(=O)CC(C)C (stereo not given), the Potency was “inactive”. With C=COCC(C)C the Potency was “inactive”. In the case of Cc1ccco1, the Potency is reported as “inactive”. In the case of CC(C)=CC(=O)C=C(C)C, the Potency is reported as “inactive”. With CN1CCCC(n2nc(Cc3ccc(Cl)cc3)c3ccccc3c2=O)CC1 (stereo not given) the Potency was “inactive”. For Cc1ccc(C(C)(C)O)cc1, the Potency was “inactive”. In the case of Nc1nnc(-c2ccc([N+](=O)[O-])o2)o1, the Potency is reported as “inactive”. With NCCNCCO the Potency was “inactive”. With FC(F)(F)c1ccccc1Cl the Potency was “inactive”. With C=C1C[C@@]23CC[C@H]4[C@@](C)(CCC[C@@]4(C)C(=O)O[C@@H]4O[C@H](CO)[C@@H](O)[C@H](O)[C@H]4O)[C@@H]2CC[C@]1(O[C@@H]1O[C@H](CO)[C@@H](O)[C@H](O[C@@H]2O[C@H](CO)[C@@H](O)[C@H](O)[C@H]2O)[C@H]1O[C@@H]1O[C@H](CO)[C@@H](O)[C@H](O)[C@H]1O)C3 the Potency was “inactive”. For CCOC(=O)c1ccccc1C(=C1C=C(Br)C(=O)C(Br)=C1)c1cc(Br)c(O)c(Br)c1, the Potency was “inactive”. With Cc1ccc(OC(=O)c2ccccc2O)cc1 the Potency was “inactive”. For CCCCC(CC)COP(=O)(O)O (stereo not given), the Potency was “inactive”. In the case of O=C=Nc1cccc(C(F)(F)F)c1, the Potency is reported as “inactive”. In the case of Nc1ncnc2c1ncn2[C@H]1CC[C@@H](CO)O1, the Potency is reported as “inactive”. For CCC(=O)C1CC(C(C)C)CC=C1C (stereo not given), the Potency was “inactive”. For C[C@@H]1CC(=O)NN=C1c1ccc(NN=C(C#N)C#N)cc1, the Potency was “inactive”. For CCCCCCCCCCCCCCN(CCO)CCO, the Potency was “inactive”. In the case of CCCC(=O)C(=O)O, the Potency is reported as “inactive”. In the case of CN(C)CCN1C(=O)c2ccccc2N(C)c2ccccc21, the Potency is reported as “inactive”. With CC(=O)c1cc2ccccc2s1 the Potency was “inactive”. In the case of O=C(/C=C/c1ccccc1)OCCc1ccccc1, the Potency is reported as “inactive”. For CO/N=C(/C(=O)N[C@@H]1C(=O)N2C(C(=O)O)=C(COC(N)=O)CS[C@H]12)c1ccco1, the Potency was “inactive”. In the case of O=C(O)C[C@H](NC(=O)OCc1ccccc1)C(=O)O, the Potency is reported as “inactive”. In the case of CC1CC(OC(=O)C(O)c2ccccc2)CC(C)(C)N1C (stereo not given), the Potency is reported as “inactive”. In the case of CN1CC(=O)N2[C@H](c3ccc4c(c3)OCO4)c3[nH]c4ccccc4c3C[C@@H]2C1=O, the Potency is reported as “inactive”.
